Results filed as inconclusive are left out. A call without a number means that no potency is given here. Activity calls are given as the source filed them. The call rests on the fitted dose curve; in most records, active means well fitted activation curve with a large enough effect in the repeat runs; inconclusive means weak or mixed curves; inactive means flat fitted curve, though single readings scatter.
Potency means the concentration at half of the fitted maximal effect.

The nature of the test: A CellTox Green Cytotoxicity Assay to monitor cytotoxicity in HEK293 cells - 32 hour (AID 1224881). Further: nearly all actives have a fitted effect of over 40% in size. The conditions noted are these: CellTox Green fluorescence; series mostly up to 76.8 µM. The text has this:
National Center for Advancing Translational Sciences [NCATS]
NIH Chemical Genomics Center [NCGC]
U.S. Environmental Protection Agency [EPA]
National Institutes of Environmental Health Sciences [NIEHS]
National Toxicology Program [NTP]
Cell-based models are critical for drug discovery. Determining the natural cytotoxic effects resulting from test compounds is an essential research activity. A CellTox Green Cytotoxicity Assay to monitor cytotoxicity in real time of continues cell culture during 40 hours of the compound treatment was used to screen Tox21 10K library compounds in Hek293 cells. CellTox Green Cytotoxicity Assay is a nonlytic, homogeneous, biofluorescent method to measure cytotoxicity in cell culture after experimental manipulation. The assay system uses a proprietary asymmetric cyanine dye that is excluded from viable cells but preferentially stains the dead cell's DNA. […] Viable cells produce no appreciable increases in fluorescence. Therefore, the fluorescence signal produced by the binding interaction with dead cell DNA is proportional to cytotoxicity.
The mixture of Hek293 cell suspension and reagents were dispensed at 600cells/6 ul/well in 1536-well tissue culture treated black solid bottom plates using a Multidrop dispenser. After the assay plates were incubated at a 37 C/5% CO2 incubator for 5 hours, 23 nL of compounds dissolved in DMSO, positive and negative controls was transferred to the assay plate by a pintool work station. The plates were incubated at 37 C for 40 hours. The fluorescence intensity were measured at 0h, 8h, 16h, 24h, 32h and 40h time points using ViewLux plate reader during compound treatment.
In the case of `CC1(C)[C@H](C=C(Cl)Cl)[C@@H]1C(=O)O[C@@H](C#N)c1cccc(Oc2ccccc2)c1`, the Potency result is “inactive”.

For `Cc1ccccc1C(=O)Nc1cccc(OC(C)C)c1`, the Potency result was “inactive”.

Consider `ClCc1cccc(Cl)c1`, for which the Potency result is “inactive”.

On to `OC(c1ccc(Cl)cc1)(c1ccc(Cl)cc1)c1cccnc1`, for which the Potency result is “inactive”.

For the compound `C=COC(C)=O`, the Potency entry was “inactive”.

Turning to `CCOP(=S)(OCC)SCSCC`, the Potency entry was “inactive”.

In the case of `CCC(C)(NC(=O)c1cc(Cl)c(C)c(Cl)c1)C(=O)CCl` (stereo not given), the Potency was 43.9 µM (active).

As for `CCOc1nc(F)cc2nc(S(=O)(=O)Nc3c(Cl)cccc3Cl)nn12`, the Potency entry is “inactive”.

As to `CCCCC(O)(Cn1cncn1)c1ccc(Cl)cc1Cl` (stereo not given), the Potency is 54.9 µM (active).

Turning to `CC(C)N(CCC(C(N)=O)(c1ccccc1)c1ccccn1)C(C)C` (stereo not given), the Potency result was “inactive”.

`O=[N+]([O-])c1ccccc1CCl`: the Potency entry is “inactive”.

Consider `C#CCOC(C(=O)OCCN(C)C)(c1ccccc1)c1ccccc1`, for which the Potency result was “inactive”.

For `Nc1ccc(N=Nc2ccc(-c3ccc(N=Nc4c(S(=O)(=O)O)cc5cc(S(=O)(=O)O)c(N=Nc6ccccc6)c(O)c5c4N)cc3)cc2)c(N)c1`, the Potency entry was “inactive”.

Turning to `COc1cc(Cl)c(OC)cc1Cl`, the Potency result is “inactive”.

In the case of `Cc1ccc2ccccc2c1`, the Potency entry was “inactive”.

In the case of `COCC(C)N(C(=O)CCl)c1c(C)csc1C` (stereo not given), the Potency result is “inactive”.

Consider `CC(C)(C)c1cc([N+](=O)[O-])cc([N+](=O)[O-])c1O`, for which the Potency entry is “inactive”.

For the compound `N#C/C(N)=C(/N)C#N`, the Potency entry was “inactive”.

Turning to `O=S1(=O)OC(c2cc(Br)c(O)c(Br)c2)(c2cc(Br)c(O)c(Br)c2)c2ccccc21`, the Potency entry was “inactive”.

`O=NN1CCCCCC1`: the Potency entry is “inactive”.

With `c1ccc(C2CC2)c(OCC2=NCCN2)c1`, the Potency entry was “inactive”.

Regarding `COc1nn(CSP(=S)(OC)OC)c(=O)s1`, the Potency entry is “inactive”.

As to `CCCCCCCCCC(=O)O[C@H]1CC[C@H]2[C@@H]3CCC4=CC(=O)CC[C@@H]4[C@H]3CC[C@]12C`, the Potency result is “inactive”.

`O=S(=O)(Cl)c1ccccc1`: the Potency result is “inactive”.

Regarding `C=CC(C)=O`, the Potency result was “inactive”.

Take `Cl/C=C\C[N+]12CN3CN(CN(C3)C1)C2`: the Potency result was “inactive”.

Turning to `CCOC(=O)[C@]1(c2ccccc2)Oc2ccccc2[C@@H]1N`, the Potency result was “inactive”.

For `O=C1C(=O)c2cccc3cccc1c23`, the Potency entry is “inactive”.

In the case of `CC(C)(OO)c1ccccc1`, the Potency entry is “inactive”.

Regarding `CCBr`, the Potency result was “inactive”.

As for `C=CC(=O)OCCCCO`, the Potency entry is “inactive”.

Consider `CC/C(=N\OC/C=C/Cl)C1=C(O)CC(C2CCOCC2)CC1=O` (stereo not given), for which the Potency entry was “inactive”.

With `COP(=S)(Oc1cc(Cl)c(Br)cc1Cl)c1ccccc1` (stereo not given), the Potency entry is “inactive”.

On to `CCCCCCCCOC(=O)c1ccc(C(=O)OCCCCCCCC)c(C(=O)OCCCCCCCC)c1`, for which the Potency entry is “inactive”.

Take `CCOC(=O)C(Cl)C(C)=O` (stereo not given): the Potency result is “inactive”.

On to `Cc1cc(=O)[nH]o1`, for which the Potency entry was “inactive”.

Take `CC1(C)CCC(Cc2ccc(Cl)cc2)C1(O)Cn1cncn1` (stereo not given): the Potency result is “inactive”.

As for `Brc1ccccc1`, the Potency result is “inactive”.

Take `II`: the Potency was 38.9 µM (active).

With `C[C@H]1CNCCc2ccc(Cl)cc21`, the Potency entry is “inactive”.

For the origin of these results see PubChem BioAssay (Tox21).
